Records with an inconclusive call do not appear. Where a structure was tested more than once in an assay, its records may differ in their call. Activity calls are given as the source filed them. Unless noted, the call rests on the fitted dose curve; in most records, active means well fitted curve in the direction sought with a large enough effect in the repeat runs; inconclusive means weak or mixed curves; inactive means no such curve, though single readings can be large; an effect the other way counts as inactive or inconclusive.

The source of these data is PubChem BioAssay (Tox21).

The target in experiment [1] is Thyrotropin receptor (Homo sapiens) (UniProt P16473). As to the kind of experiment: qHTS assay to identify small molecule antagonists of the thyroid stimulating hormone receptor (TSHR) signaling pathway (AID 1259385; calls by dose curve; further: nearly all actives have a fitted effect of over 20% in size). Put shortly:
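TSHR-HEK293 cells were plated and held 18 h at 37C/5% CO2, then given compound plus Ro20-1724 and stimulated with TSH at 1.5 ng/mL final. After 30 min at room temperature, cAMP was detected with cAMP-d2/anti-cAMP-cryptate (1 h) by fluorescence.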

Experiment [2] in a line: qHTS assay to identify small molecule agonists of the estrogen receptor alpha (ER-alpha) signaling pathway in the presence of an antagonist - cell viability counter screen (AID 1259386).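 Further: series mostly up to about 92 µM; cells exposed to compounds for 22 h at 37 °C before the viability read; nearly all actives have a fitted effect of over 30% in size.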 Summed up: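 Viability counter screen using VM7Luc4E2 (full-length ER-alpha, four ERE-luciferase). The cells were treated with compounds alongside ICI-182,780 10.0nM for 22hr, and live-cell protease fluorescence was quantified with CellTiter-Fluor.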

The target of experiment [3] is Progesterone receptor (Homo sapiens) (UniProt P06401). Put plainly: qHTS assay to identify small molecule antagonists of the progesterone receptor (PR) signaling pathway (AID 1346795; active means well fitted inhibition curve with a large enough effect in the signal ratio in the repeat runs, not every such curve was filed as active; the % refers to the signal ratio). Summed up:
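PR-UAS-bla HEK293T cells carrying a UAS-driven beta-lactamase reporter were plated in medium with 2% charcoal-stripped FBS and rested 6 hr at 37C. Compounds were added with 1 nM R5020 (final) for 16 hr, then FRET substrate loaded 2 hr at room temperature.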

The nature of experiment [4]: qHTS assay to identify small molecule antagonists of the progesterone receptor (PR) signaling pathway - cell viability counter screen (AID 1346798). Further: series mostly up to about 92 µM; nearly all actives have a fitted effect of over 50% in size. Summed up: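 PR-UAS-bla HEK293T cells in medium with 2% charcoal-stripped FBS were treated with compounds plus R5020 for 16 hr at 37C. Cell viability was then read by CellTiter-Glo luminescence after 30 min at room temperature in the same wells.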

Experiment [5] in a line: qHTS assay to identify small molecule agonists of the progesterone receptor (PR) signaling pathway - cell viability counter screen (AID 1346799; calls by dose curve; further: nearly all actives have a fitted effect of over 45% in size; further: potency means the concentration at half of the fitted maximal effect). Summed up:
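PR-UAS-bla HEK293T cells, 3,000 per well in medium with 2% charcoal-stripped FBS, were preincubated 6 hr at 37C, then exposed to compounds for 16 hr; viability was read as CellTiter-Glo luminescence after 30 min at room temperature.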

A short description of experiment [6]: qHTS assay to identify small molecule antagonists of the TGF-beta/Smad signaling pathway - cell viability counter screen (AID 1346824). Further: nearly all actives have a fitted effect of over 50% in size. Summed up:
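SBE-bla HEK 293T cells were plated overnight at 37 C, then given compounds in DMSO plus TGF-beta1 (added as 0.25 ng/mL solution) for 5 hr. After the bla read, CellTiter-Glo was added to the same wells and luminescence read after 30 min at room temperature.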

Experiment [7] can be described thus: qHTS assay to identify small molecule agonists of the TGF-beta/Smad signaling pathway - cell viability counter screen (AID 1346829). Further: top concentration of the series differs between compounds; nearly all actives have a fitted effect of over 45% in size. Summed up:
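Here the cytotoxicity of library compounds is measured in SBE-bla HEK 293T cells treated for 5 hr, using CellTiter-Glo added to wells already read for the beta-lactamase reporter.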

Experiment [8] is described as follows: qHTS assay to identify small molecule agonists of the TGF-beta/Smad signaling pathway (AID 1346859; active means well fitted activation curve with a large enough effect in the signal ratio in the repeat runs, not every such curve was filed as active; the % refers to the signal ratio; further: series mostly up to about 77 µM). Put shortly: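 HEK 293T cells stably carrying a beta-lactamase reporter driven by the Smad binding element were seeded overnight, exposed to DMSO-dissolved compounds for 5 hr at 37 C, 5% CO2, then loaded with FRET substrate for 2 hr at room temperature.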
Experiment [9] can be described thus: Human pregnane X receptor (PXR) small molecule agonists, qHTS cell viability counter screen (AID 1346977). Further: nearly all actives have a fitted effect of over 50% in size. Summed up: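 PXR-Luc HepG2 cells in medium with 5% charcoal-stripped FBS were pre-incubated 5hr, then exposed to compounds for 24hr at 37C. Viability was read in the same wells by CellTiter-Fluor fluorescence, reagent added after 23hr with a 1hr incubation.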

Experiment [10] is described as follows: Caspase-3/7 induction in HepG2 cells by small molecules, qHTS assay (AID 1346978). Further: nearly all actives have a fitted effect of over 15% in size. Put shortly: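 Wild-type HepG2 cells (2,000/well) were settled 5 h at 37 C, 5% CO2, then exposed to compounds in DMSO for 17 h. Caspase-3/7 activity was read by luminescence 30 min after adding Caspase-Glo 3/7 reagent at room temperature.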
Experiment [11] in a line: Caspase-3/7 induction in CHO-K1 cells by small molecules, qHTS cell viability counter screen (AID 1346979). Further: nearly all actives have a fitted effect of over 35% in size. Summed up:
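Wild-type CHO-K1 cells were seeded at 1,500 per well, rested 5hr at 37 C, then exposed to compounds in DMSO. After 16hr, CellTiter-Fluor reagent was added and fluorescence read 1hr later as the viability measure.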

A short description of experiment [12]: Caspase-3/7 induction in CHO-K1 cells by small molecules, qHTS assay (AID 1346980). Further: nearly all actives have a fitted effect of over 15% in size. Put shortly: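 Wild-type cells were seeded at 1,500 per well and settled 5 hr at 37 C, 5% CO2, then exposed to DMSO-dissolved compounds for 17 hr. Caspase-Glo 3/7 reagent was added, and luminescence was read after 30min at room temperature.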
Experiment [13] is described as follows: Caspase-3/7 induction in HepG2 cells by small molecules, qHTS cell viability counter screen (AID 1346981). Further: series mostly up to about 92 µM; nearly all actives have a fitted effect of over 30% in size. Put shortly: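 Viability determined by CellTiter-Fluor fluorescence in HepG2 wells also used for the luminescent Caspase-Glo 3/7 read. Compounds were present for 16 hr at 37 C, 5% CO2 before reagent addition.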
Experiment [14] addresses Nuclear receptor subfamily 1 group I member 2 (Homo sapiens) (UniProt O75469). As to the kind of experiment: Human pregnane X receptor (PXR) small molecule agonists, qHTS assay (AID 1346982). Further: nearly all actives have a fitted effect of over 35% in size. Summed up: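 Compound-induced hPXR transactivation of a CYP3A4 luciferase reporter was scored in HepG2 PXR-Luc cells over 24 hr at 37 C, 5% CO2, by luminescence.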
Experiment [15] concerns the target Progesterone receptor (Homo sapiens) (UniProt P06401). As to the kind of experiment: qHTS assay to identify small molecule agonists of the progesterone receptor (PR) signaling pathway (AID 1346784; calls by dose curve; further: nearly all actives have a fitted effect of over 30% in size). Summed up:
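PR-UAS-bla HEK 293T cells carrying a UAS-driven beta-lactamase reporter were seeded in medium with 2% charcoal-stripped FBS, preincubated 6 hr at 37C, then exposed to compounds in DMSO for 16 hr; agonism was read by LiveBLAzer B/G FRET fluorescence.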

For experiment [16], the target named is Thyrotropin-releasing hormone receptor (Homo sapiens) (UniProt P34981). As to the kind of experiment: qHTS assay to identify small molecule antagonists of the thyrotropin-releasing hormone receptor (TRHR) signaling pathway (AID 1346877; active means well fitted inhibition curve with a large enough effect in the repeat runs, not every such curve was filed as active; further: series mostly up to about 51 µM). Put shortly:
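Following an 18 h incubation at 37 °C and a 2 h calcium dye load, TRHR-HEK293 cells were exposed to compound (5 min, room temperature) and challenged with TRH, 1 nM final.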

Experiment [17] has the same target. Put plainly: qHTS assay to identify small molecule agonists of the thyrotropin-releasing hormone receptor (TRHR) signaling pathway (AID 1346891; calls by dose curve; further: series mostly up to about 58 µM). Summed up:
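TRHR-expressing HEK293 cells were plated 18 h at 37 °C/5% CO2, loaded with calcium dye 2 h at 37 °C, then given compound in DMSO; fluorescence was read kinetically for 3 min at 1 s intervals.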

Experiment [18] has as its target Nuclear receptor subfamily 1 group I member 2 (Homo sapiens) (UniProt O75469). Put plainly: CYP3A4 induction through human pregnane X receptor (PXR) by small molecules, qHTS assay (AID 1346984). Further: nearly all actives have a fitted effect of over 40% in size. Put shortly: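 Readings come from a luciferase reporter: DPX-2 cells, which are HepG2 cotransfected with PXR and a CYP3A4-promoter construct, were exposed to test compounds for 24 h at 37C before One-Glo detection.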

Experiment [19] shares this target. As to the kind of experiment: Human pregnane X receptor (PXR) activation by small molecules, qHTS assay (AID 1346985). Further: nearly all actives have a fitted effect of over 40% in size. Put shortly:
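DPX-2 cells (HepG2 co-transfected with a PXR response element and a CYP3A4-promoter luciferase construct) were seeded at 2,000 per well, rested 5 hr at 37C, then exposed to DMSO-dissolved compounds for 24 hr. Activation was read as luciferase luminescence.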

For experiment [20], the target named is Nuclear receptor subfamily 1 group I member 2 (Rattus norvegicus) (UniProt Q9R1A7). Put plainly: Rat pregnane X receptor (rPXR) activation by small molecules, qHTS assay (AID 1346983). Further: nearly all actives have a fitted effect of over 20% in size. Conditions: rPXR luciferase reporter cells, One-Glo luminescence, 24 h; stronger effect = higher value. Summed up:
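Cell-based rPXR luciferase reporter assay, 2,000 cells per well, rested 5hr at 37 C before compound addition in DMSO, then 24 hr at 37 C. One-Glo reagent was added and luminescence read after 30 min at room temperature.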
On the % scale 0 is the no-effect control and ±100 the full control effect.

Sequence of Nuclear receptor subfamily 1 group I member 2 (Homo sapiens) (O75469 whole entry, looked up): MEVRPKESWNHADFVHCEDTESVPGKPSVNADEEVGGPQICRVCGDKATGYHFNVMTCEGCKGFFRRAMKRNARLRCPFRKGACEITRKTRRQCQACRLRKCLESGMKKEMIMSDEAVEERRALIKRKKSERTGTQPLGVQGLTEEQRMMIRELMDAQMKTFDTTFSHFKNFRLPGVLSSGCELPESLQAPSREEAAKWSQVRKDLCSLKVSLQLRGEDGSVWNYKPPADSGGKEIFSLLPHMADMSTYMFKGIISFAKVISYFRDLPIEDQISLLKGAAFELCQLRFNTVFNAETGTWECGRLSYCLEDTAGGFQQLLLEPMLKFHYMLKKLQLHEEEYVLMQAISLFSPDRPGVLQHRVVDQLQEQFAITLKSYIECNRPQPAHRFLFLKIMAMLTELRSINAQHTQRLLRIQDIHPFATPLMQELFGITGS
Sequence of Progesterone receptor (Homo sapiens) (P06401 whole entry, looked up): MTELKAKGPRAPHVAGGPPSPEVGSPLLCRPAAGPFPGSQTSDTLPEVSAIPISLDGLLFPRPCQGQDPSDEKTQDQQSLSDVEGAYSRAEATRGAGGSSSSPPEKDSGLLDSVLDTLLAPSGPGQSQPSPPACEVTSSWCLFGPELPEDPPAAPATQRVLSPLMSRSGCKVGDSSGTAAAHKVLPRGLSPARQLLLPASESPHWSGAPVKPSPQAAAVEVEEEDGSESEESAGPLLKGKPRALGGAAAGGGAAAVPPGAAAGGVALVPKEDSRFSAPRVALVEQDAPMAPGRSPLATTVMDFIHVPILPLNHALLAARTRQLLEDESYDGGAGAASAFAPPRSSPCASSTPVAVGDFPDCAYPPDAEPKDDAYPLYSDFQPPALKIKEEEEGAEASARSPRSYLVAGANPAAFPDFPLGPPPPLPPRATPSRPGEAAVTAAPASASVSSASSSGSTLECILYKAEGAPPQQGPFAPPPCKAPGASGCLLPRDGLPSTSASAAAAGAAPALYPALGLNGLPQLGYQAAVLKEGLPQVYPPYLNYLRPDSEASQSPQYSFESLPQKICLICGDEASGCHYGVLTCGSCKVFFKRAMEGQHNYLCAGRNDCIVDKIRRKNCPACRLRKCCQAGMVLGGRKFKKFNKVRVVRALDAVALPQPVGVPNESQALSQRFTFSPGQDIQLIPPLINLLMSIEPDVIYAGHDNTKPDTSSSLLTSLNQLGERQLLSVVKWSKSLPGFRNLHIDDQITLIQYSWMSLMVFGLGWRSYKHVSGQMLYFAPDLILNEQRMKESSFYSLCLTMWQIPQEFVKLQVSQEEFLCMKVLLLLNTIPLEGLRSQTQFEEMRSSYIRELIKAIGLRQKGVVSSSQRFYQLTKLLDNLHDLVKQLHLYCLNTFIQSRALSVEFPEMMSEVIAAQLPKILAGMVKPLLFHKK
Sequence of Thyrotropin receptor (Homo sapiens) (P16473 whole entry, looked up): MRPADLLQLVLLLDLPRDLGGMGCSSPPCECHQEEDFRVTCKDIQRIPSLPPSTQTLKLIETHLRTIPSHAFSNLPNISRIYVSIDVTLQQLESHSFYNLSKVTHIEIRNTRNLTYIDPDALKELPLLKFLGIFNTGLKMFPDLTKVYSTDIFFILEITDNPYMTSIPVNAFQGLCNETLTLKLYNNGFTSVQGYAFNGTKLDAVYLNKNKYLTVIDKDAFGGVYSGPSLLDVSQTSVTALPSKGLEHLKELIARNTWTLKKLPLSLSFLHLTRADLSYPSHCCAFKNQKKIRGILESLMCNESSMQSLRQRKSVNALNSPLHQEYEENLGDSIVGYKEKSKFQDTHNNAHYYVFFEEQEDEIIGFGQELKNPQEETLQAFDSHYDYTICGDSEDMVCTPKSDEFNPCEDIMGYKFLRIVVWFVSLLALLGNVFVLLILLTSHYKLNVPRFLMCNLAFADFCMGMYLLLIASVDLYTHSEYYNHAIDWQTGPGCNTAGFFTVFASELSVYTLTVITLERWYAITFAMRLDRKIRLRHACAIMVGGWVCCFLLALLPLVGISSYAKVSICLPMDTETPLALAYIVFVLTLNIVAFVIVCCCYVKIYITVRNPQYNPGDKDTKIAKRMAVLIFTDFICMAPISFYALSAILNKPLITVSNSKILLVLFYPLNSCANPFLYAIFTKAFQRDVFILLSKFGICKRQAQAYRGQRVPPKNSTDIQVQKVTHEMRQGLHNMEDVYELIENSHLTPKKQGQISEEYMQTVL
Sequence of Thyrotropin-releasing hormone receptor (Homo sapiens) (P34981 whole entry, looked up): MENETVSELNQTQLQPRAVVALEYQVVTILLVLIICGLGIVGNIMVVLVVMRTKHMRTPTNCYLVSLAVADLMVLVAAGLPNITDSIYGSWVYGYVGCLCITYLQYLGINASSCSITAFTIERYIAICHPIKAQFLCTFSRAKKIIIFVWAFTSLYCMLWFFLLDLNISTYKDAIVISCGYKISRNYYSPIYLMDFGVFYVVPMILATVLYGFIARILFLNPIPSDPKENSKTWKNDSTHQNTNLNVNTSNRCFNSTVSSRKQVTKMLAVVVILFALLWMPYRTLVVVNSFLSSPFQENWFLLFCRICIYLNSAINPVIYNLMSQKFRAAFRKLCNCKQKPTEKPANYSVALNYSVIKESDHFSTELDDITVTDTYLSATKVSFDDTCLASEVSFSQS
Sequence of Nuclear receptor subfamily 1 group I member 2 (Rattus norvegicus) (Q9R1A7 whole entry, looked up): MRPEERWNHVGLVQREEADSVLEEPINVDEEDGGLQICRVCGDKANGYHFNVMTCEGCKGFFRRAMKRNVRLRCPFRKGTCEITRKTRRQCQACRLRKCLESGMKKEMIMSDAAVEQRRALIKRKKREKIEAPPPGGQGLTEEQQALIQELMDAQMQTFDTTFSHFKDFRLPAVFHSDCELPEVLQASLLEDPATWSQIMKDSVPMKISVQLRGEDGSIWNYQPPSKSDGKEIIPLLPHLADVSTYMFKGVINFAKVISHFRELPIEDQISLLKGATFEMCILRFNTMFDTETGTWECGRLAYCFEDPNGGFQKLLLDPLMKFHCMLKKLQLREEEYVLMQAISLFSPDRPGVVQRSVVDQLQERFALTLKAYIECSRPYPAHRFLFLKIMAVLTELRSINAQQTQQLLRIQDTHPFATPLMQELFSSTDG

For the compound `O=C(O)C(=O)O`, the compound was called inactive in experiment [1], in [3], in experiment [6], in experiment [8] and in [12]. The Potency result in [2], in experiment [4], in experiment [5], in experiment [7], in [9] and in experiment [10] was “inactive” each time. Further, the Potency result in [11], in [13] and in [14] was “inactive” throughout.
For `COc1c2occc2cc2ccc(=O)oc12`, the compound was called inactive in experiment [1], in experiment [3], in experiment [6], in experiment [8] and in experiment [12]. Also, the Potency result in [2], in experiment [15], in [4], in experiment [5], in experiment [7] and in [9] was “inactive” in each case. Further, the Potency entry in experiment [10], in experiment [11] and in experiment [13] was “inactive” in each case.
As for `CCCN(CCC)S(=O)(=O)c1ccc(C(=O)O)cc1`, the compound was classed as inactive in experiment [1], in experiment [3], in experiment [6], in experiment [8], in experiment [16] and in experiment [17]. Further, the outcome in [12] was inactive. The Potency entry in experiment [2], in experiment [15], in experiment [4], in experiment [5], in experiment [9] and in experiment [10] was “inactive” each time. Also, the Potency entry in [11] and in experiment [13] was “inactive” throughout.
As for `CCCCCCCCCCCCCCCC(=O)O`, the result in experiment [1], in experiment [3], in experiment [6], in experiment [8], in experiment [16] and in [17] was inactive. The outcome in experiment [12] and in [18] was inactive. Besides, the Potency result in experiment [2], in experiment [4], in experiment [5], in experiment [7], in experiment [9] and in experiment [10] was “inactive” each time. The Potency result in experiment [11], in [13] and in [19] was “inactive” in each case.
On to `CCCC(CCC)C(=O)O`, for which the result in [1], in experiment [3], in experiment [6], in [8], in experiment [16] and in [17] was inactive. In addition, the compound was called inactive in experiment [12] and in [18]. Moreover, the Potency result in experiment [2], in experiment [15], in experiment [4], in experiment [5], in [9] and in experiment [10] was “inactive” each time. The Potency result in [13], in experiment [14] and in [19] was “inactive” throughout. For the same compound, the max activation in [20] is 6.66% (inactive).
For `Cn1cc[nH]c1=S`, the outcome in [1], in experiment [3], in experiment [6], in [8] and in experiment [12] was inactive. Further, the Potency entry in experiment [2], in [15], in experiment [9], in experiment [10], in [13] and in experiment [19] was “inactive” throughout. The Potency in experiment [5] is 43.2 µM (active) and inactive. For the same compound, the max activation in experiment [20] was -0.0972% (inactive).
On to `NS(=O)(=O)c1cc(C(=O)O)c(NCc2ccco2)cc1Cl`, for which the compound was called inactive in [1], in experiment [3], in experiment [6], in [8], in [16] and in [17]. Further, the result in [12] was inactive. The Potency result in [2], in experiment [4], in experiment [5], in [7], in experiment [9] and in [13] was “inactive” each time.
Consider `NC(N)=NC(=O)c1nc(Cl)c(N)nc1N`, for which the outcome in experiment [1], in experiment [3], in experiment [6], in experiment [8], in experiment [16] and in experiment [17] was inactive. The result in experiment [12] was inactive. The Potency entry in experiment [2], in [15], in experiment [4], in experiment [5], in experiment [10] and in experiment [13] was “inactive” each time.
